Laboratory results published in PubChem BioAssay AID1347383 (Zoeller Lab, School of Medicine, Boston University, 2020).
Activity calls are given as the source filed them.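 How the source made its calls: active means cell survival after UV exposure 2 SD above solvent-only control wells at 10 µM, confirmed on one or two repeats; inactive means the rest.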

Experiment: cell survival after pyrene fatty acid photosensitization – ZR-82 cells, Analyticon library, screen 2, phospholipid biosynthesis inhibitor project, primary screen (AID 1347383);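 further: survival reflects blocked phospholipid synthesis cutting uptake of the phototoxic fatty acid; compound and fatty acid exposure 3 h then viability read next day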
Conditions: ZR-82 CHO cells, pyrene-fatty acid UV killing, CellTiter Blue; at 10 µM; peroxisome-deficient CHO-K1 variant; with DGAT-1, DGAT-2 and ACAT inhibitors

Row | SMILES | outcome
1 | CC1=C2C(=O)O[C@@H](c3ccoc3)[C@]2(C)CCC1=O | inactive
2 | COc1c(C)c2c(c(O)c1C/C=C(\C)CCCC(C)C(=O)O)C(=O)OC2 (centres undefined) | inactive
3 | C/C=C/c1cc(O)c(C(=O)C(=O)CC)c(=O)o1 | inactive
4 | CC(=O)Oc1ccc2c(C)cc(=O)oc2c1 | inactive
5 | O=C(Cc1ccccc1)O[C@@H]1[C@@H](O)[C@H](O)[C@@H](CO)O[C@H]1O | inactive
6 | CC(=O)CCCCCCCCNC(C)=O | inactive
7 | CC1=C2C[C@H]3O[C@@]3(C)CCC3O[C@@]3(C)C[C@@]2(O)OC1=O (some centres undefined) | inactive
8 | CC12CCC3C1C(c1c(cc(O)c(C(=O)c4ccccc4)c1O)O2)C3(C)C (centres undefined) | inactive
9 | CCC(O)/C=C1\OC(=O)C2=C1CCC=C2 (centres undefined) | inactive
10 | O=C(CCCCc1ccc(O)cc1)CCc1ccc(O)cc1 | inactive
11 | CCCCCCCCCC(O)CC(CC(CC1CC=CC(=O)O1)OC(C)=O)OC(C)=O (centres undefined) | inactive
12 | CCC(C)C(=O)O[C@H]1CCC=C2C=C[C@H](C)[C@H](CC[C@@H](O)C[C@@H](O)CC(=O)O)[C@H]21 (some centres undefined) | inactive
13 | CC(C)=CCCC1=CC(=O)OC1O (centres undefined) | inactive
14 | CC1=C2C=C(CO)C(CO)CCC2(C)CCC1=O (centres undefined) | inactive
15 | CC(C)(O)c1ccc2c(c1)CCC1C(C)(C(=O)O)CCCC21C (centres undefined) | inactive
16 | C=C[C@]1(C)C[C@](O)([C@@H]2OC2(C)C)Oc2c1c(=O)oc1cccc(CC)c21 | inactive
17 | CCC(C)C(=O)OC1CC(C)C=C2C=CC(C)C(CCC(O)CC(O)CC(=O)O)C21 (centres undefined) | inactive
18 | CCC(C)C(=O)Oc1cc(C)ccc1C1(COC(=O)C(C)C)CO1 (centres undefined) | inactive
19 | C=C[C@H]1CN2CC[C@H]1C[C@@H]2C(O)c1ccnc2ccc(OC)cc12 (some centres undefined) | inactive
20 | OCCc1ccc(O)cc1O | inactive

Row | SMILES | outcome
21 | C=C(Oc1cccc(C(=O)O)c1)C(=O)O | inactive
22 | CC(C)(O)[C@@H]1Cc2cc3ccc(=O)oc3cc2O1 | inactive
23 | CC1CCCC[C@H]2C(=O)C=C[C@H](O)[C@@H]2CC(=O)O1 (some centres undefined) | inactive
24 | OC1C(c2ccccc2)CCC(O)(c2ccccc2)C1O (centres undefined) | inactive
25 | O=C1C(c2[nH]c3ccccc3c2O)=Nc2ccccc21 | inactive
26 | O=C(O)c1ccc(OC2OC(CO)C(O)C(O)C2O)cc1 (centres undefined) | inactive
27 | C=CC(C)(C)c1c(OC)oc2cccc(C)c2c1=O | inactive
28 | COc1ccc(/C=C/C(=O)O)cc1O | inactive
29 | CC1=C2C[C@]3(C)C(=O)C[C@@H](C(C)C)[C@H]3C/C=C(/C)[C@@H]2CC1=O | inactive
30 | COc1cc(CNC(=O)CCCCCCC(C)C)ccc1O | inactive
31 | C=C1C(=O)OC2/C=C(\C)C3=CC(=O)C(C)(CC(OC(=O)/C(C)=C/COC(C)=O)C12)O3 (centres undefined) | inactive
32 | C/C1=C\CCC2=CC(OC2=O)C(C)(C)/C=C\C1=O (centres undefined) | inactive
33 | COc1ccc(CC2C(=O)OCC2Cc2cc(OC)c3c(c2)OCO3)cc1OC (centres undefined) | inactive
34 | O=C(/C=C/C=C/c1ccc2c(c1)OCO2)N1CCCCC1 | inactive
35 | C/C=C(/COC(=O)/C(C)=C/C)C(=O)OC/C=C/c1ccc(OC)cc1 | inactive
36 | CO[C@@H]1[C@H](O)CC[C@]2(CO2)[C@H]1[C@@]1(C)O[C@@H]1CC=C(C)C | inactive
37 | CC1=CCC(C(C)C)c2cc(C)c(O)cc21 (centres undefined) | inactive
38 | Cc1ccc(C(C)C)c(O)c1 | inactive
39 | C=C(C)C(O)Cc1c(O)cc(CCc2ccccc2)c(CC=C(C)C)c1O (centres undefined) | inactive
